# From the supplement of paper PMC8728848
# The sample as a whole holds a higher share of the strongest signals than the screen did.
# Columns and labels:
# Test in all cases: glycan array binding signal (z-score within array); higher = stronger binding
# Conditions in all cases: glycan notation: IUPAC condensed, linker removed
# [1] = target: Gal(b1-4)GlcNAc(b1-2)Man(a1-3)Man(b1-4)GlcNAc(b1-4)GlcNAc
# Summary of the method: (§1)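 Glycan array binding is given as a within-array Z-score, which can be read as non-binding when negative. The arrays, 3228 of them, came from the Consortium for Functional Glycomics database and were retained only where the protein sequence was available. Z-scores were averaged across arrays of the same protein sequence at different concentrations or buffers and across linkers.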
# [2] = target: Gal(b1-4)GlcNAc(b1-2)Man(a1-3)[GlcNAc(b1-2)Man(a1-6)]Man(b1-4)GlcNAc(b1-4)GlcNAc
# Summary of the method: as §1
# [3] = target: Gal(b1-4)GlcNAc(b1-3)Gal(b1-4)Glc
# Summary of the method: as §1
# [4] = target: Gal(b1-4)GlcNAc(b1-3)Gal(b1-4)GlcNAc(b1-2)[Gal(b1-4)GlcNAc(b1-3)Gal(b1-4)GlcNAc(b1-6)]Man(a1-6)[Gal(b1-4)GlcNAc(b1-3)Gal(b1-4)GlcNAc(b1-2)Man(a1-3)]Man(b1-4)GlcNAc(b1-4)[Fuc(a1-6)]GlcNAc
# Summary of the method: as §1
# [5] = target: Gal(b1-4)GlcNAc(b1-3)Gal(b1-4)GlcNAc(b1-3)Gal(b1-4)GlcNAc(b1-3)Gal(b1-4)GlcNAc(b1-2)Man(a1-3)[Gal(b1-4)GlcNAc(b1-3)Gal(b1-4)GlcNAc(b1-3)Gal(b1-4)GlcNAc(b1-3)Gal(b1-4)GlcNAc(b1-2)Man(a1-6)]Man(b1-4)GlcNAc(b1-4)[Fuc(a1-6)]GlcNAc
# Summary of the method: as §1
# [6] = target: Gal(b1-4)GlcNAc(b1-3)Gal(b1-4)GlcNAc(b1-3)Gal(b1-4)GlcNAc(b1-3)Gal(b1-4)GlcNAc(b1-3)Gal(b1-4)GlcNAc(b1-2)Man(a1-3)[Gal(b1-4)GlcNAc(b1-3)Gal(b1-4)GlcNAc(b1-3)Gal(b1-4)GlcNAc(b1-3)Gal(b1-4)GlcNAc(b1-3)Gal(b1-4)GlcNAc(b1-2)Man(a1-6)]Man(b1-4)GlcNAc(b1-4)GlcNAc
# Summary of the method: as §1
# [7] = target: Gal(b1-4)GlcNAc(b1-3)Gal(b1-4)GlcNAc(b1-3)Gal(b1-4)GlcNAc(b1-3)Gal(b1-4)GlcNAc(b1-3)Gal(b1-4)GlcNAc(b1-3)Gal(b1-4)GlcNAc(b1-2)Man(a1-3)[Gal(b1-4)GlcNAc(b1-3)Gal(b1-4)GlcNAc(b1-3)Gal(b1-4)GlcNAc(b1-3)Gal(b1-4)GlcNAc(b1-3)Gal(b1-4)GlcNAc(b1-3)Gal(b1-4)GlcNAc(b1-2)Man(a1-6)]Man(b1-4)GlcNAc(b1-4)GlcNAc
# Summary of the method: as §1
# Gal3S(b1-4)Glc6S = target: Gal3S(b1-4)Glc6S
# Summary of the method: as §1
# Gal4S6S(b1-4)GlcNAc = target: Gal4S6S(b1-4)GlcNAc
# Summary of the method: as §1
# Gal6S(b1-4)Glc6S = target: Gal6S(b1-4)Glc6S
# Summary of the method: as §1
# Gal6S(b1-4)GlcNAc6S = target: Gal6S(b1-4)GlcNAc6S
# Summary of the method: as §1
# [8] = target: GalNAc(b1-3)Gal(a1-6)Gal(b1-4)Glc
# Summary of the method: as §1
# [9] = target: GalNAc(b1-4)GlcNAc(b1-2)Man
# Summary of the method: as §1
# [10] = target: GalNAc(b1-4)GlcNAc(b1-2)Man(a1-3)[GalNAc(b1-4)GlcNAc(b1-2)Man(a1-6)]Man(b1-4)GlcNAc(b1-4)GlcNAc
# Summary of the method: as §1
# [11] = target: GlcNAc(a1-4)Gal(b1-4)GlcNAc(b1-3)Gal(b1-4)Glc
# Summary of the method: as §1
# [12] = target: GlcNAc(b1-3)Gal(b1-4)GlcNAc(b1-3)Gal(b1-4)GlcNAc(b1-3)Gal(b1-4)GlcNAc(b1-3)Gal(b1-4)GlcNAc(b1-2)Man(a1-3)[GlcNAc(b1-3)Gal(b1-4)GlcNAc(b1-3)Gal(b1-4)GlcNAc(b1-3)Gal(b1-4)GlcNAc(b1-3)Gal(b1-4)GlcNAc(b1-2)Man(a1-6)]Man(b1-4)GlcNAc(b1-4)[Fuc(a1-6)]GlcNAc
# Summary of the method: as §1
# GlcNAc(b1-3)Man = target: GlcNAc(b1-3)Man
# Summary of the method: as §1
# [13] = target: Man(a1-2)Man(a1-3)[Man(a1-2)Man(a1-6)]Man
# Summary of the method: as §1
# [14] = target: Man(a1-2)Man(a1-6)[Man(a1-3)]Man(a1-6)[Man(a1-2)Man(a1-2)Man(a1-3)]Man(b1-4)GlcNAc(b1-4)GlcNAc
# Summary of the method: as §1
# [15] = target: Neu5Ac(a2-3)Gal(b1-3)GlcNAc
# Summary of the method: as §1
# [16] = target: Neu5Ac(a2-3)Gal(b1-4)GlcNAc(b1-2)Man(a1-3)[Neu5Ac(a2-3)Gal(b1-4)GlcNAc(b1-2)Man(a1-6)]Man(b1-4)GlcNAc(b1-4)[Fuc(a1-6)]GlcNAc
# Summary of the method: as §1
# [17] = target: Neu5Ac(a2-3)Gal(b1-4)GlcNAc(b1-2)[Neu5Ac(a2-3)Gal(b1-4)GlcNAc(b1-6)]Man(a1-6)[Neu5Ac(a2-3)Gal(b1-4)GlcNAc(b1-2)Man(a1-3)][GlcNAc(b1-4)]Man(b1-4)GlcNAc(b1-4)GlcNAc
# Summary of the method: as §1
# [18] = target: Neu5Ac(a2-3)Gal(b1-4)GlcNAc(b1-3)Gal(b1-4)GlcNAc
# Summary of the method: as §1
# [19] = target: Neu5Ac(a2-3)Gal(b1-4)GlcNAc(b1-3)Gal(b1-4)GlcNAc(b1-2)Man(a1-3)[Neu5Ac(a2-3)Gal(b1-4)GlcNAc(b1-3)Gal(b1-4)GlcNAc(b1-2)Man(a1-6)]Man(b1-4)GlcNAc(b1-4)GlcNAc
# Summary of the method: as §1
# [20] = target: Neu5Ac(a2-3)Gal(b1-4)GlcNAc(b1-3)Gal(b1-4)GlcNAc(b1-3)GalNAc
# Summary of the method: as §1
# [21] = target: Neu5Ac(a2-3)Gal(b1-4)GlcNAc(b1-3)Gal(b1-4)GlcNAc(b1-3)[Neu5Ac(a2-3)Gal(b1-4)GlcNAc(b1-3)Gal(b1-4)GlcNAc(b1-6)]GalNAc
# Summary of the method: as §1
# [22] = target: Neu5Ac(a2-3)Gal(b1-4)GlcNAc(b1-6)[Gal(b1-3)]GalNAc
# Summary of the method: as §1
# [23] = target: Neu5Ac(a2-3)Gal(b1-4)[Fuc(a1-3)]GlcNAc(b1-3)Gal(b1-4)[Fuc(a1-3)]GlcNAc(b1-3)Gal(b1-4)[Fuc(a1-3)]GlcNAc
# Summary of the method: as §1
# [24] = target: Neu5Ac(a2-3)Gal(b1-4)[Fuc(a1-3)]GlcNAc(b1-3)GalNAc
# Summary of the method: as §1
# Neu5Ac(a2-3)GalNAc = target: Neu5Ac(a2-3)GalNAc
# Summary of the method: as §1
# [25] = target: Neu5Ac(a2-3)[GalNAc(b1-4)]Gal(b1-4)Glc
# Summary of the method: as §1
# [26] = target: Neu5Ac(a2-6)Gal(b1-4)GlcNAc(b1-3)GalNAc
# Summary of the method: as §1
# [27] = target: Neu5Ac(a2-6)GalNAc(b1-4)GlcNAc
# Summary of the method: as §1
# [28] = target: Neu5Ac(a2-6)GlcNAc(b1-4)GlcNAc
# Summary of the method: as §1
# [29] = target: Neu5Ac(a2-8)Neu5Ac(a2-8)Neu5Ac
# Summary of the method: as §1
# [30] = target: Neu5Ac(a2-8)Neu5Gc(a2-3)Gal(b1-4)GlcNAc
# Summary of the method: as §1
# [31] = target: Neu5Gc(a2-3)Gal(b1-3)GlcNAc
# Summary of the method: as §1
binder,measurement,setting,value
PX14379A-bvu-539-28-539 (Bacteroides vulgatus) (protein) EPYSEIIEEDYVPTEADEIALLATTYSQLRFVMDWYGLFDLQEESGDVIVTPTRPNGWDDGGTYKQMHKHTWDNQQGQPQSIWDYCYKGIANANKILKRADEGFFTEESKPKVVAEVKGVRALWYSILCDTHGNIPIQTSFSEEVPVQSTRKQVFDFIINELKEVMPNLPTEVNKSTYGRLTQWGAKCLMARMYLNAGVYTGTPMWNECLEQCNDIINSGLFSLETNYTDIFKTENSGCVETIFAIPYDEVYNEGDNNGPVFGAHMKFLSSNSRKVFNMQTTPWGGSAANPQFINSYDPDDMRLKYTWLQGDQYSPDGVLITTFPNKLPSIYKTDTDDGYRVGKYEIKVGAKSLLSNDFPYFRYTEVLLMKAECLLRLGQNETEAAHIVSQIRERAFRESAHPEKATVDAAWLKGDTHINYGTLDEKGQIDDAGNTEVVELGGLYDEWGWEFAAEARRRTDMIRFGTYQKKSWFNHTPTANDLNGNSILFPIHLDHLNTNPNLQQNPGYAGK,glycan array binding signal (z-score),[1],0.346
same,glycan array binding signal (z-score),[2],3.64
same,glycan array binding signal (z-score),[3],-0.017
same,glycan array binding signal (z-score),[4],7.27
same,glycan array binding signal (z-score),[5],0.984
same,glycan array binding signal (z-score),[6],9.41
same,glycan array binding signal (z-score),[7],0.819
same,glycan array binding signal (z-score),Gal3S(b1-4)Glc6S,-0.224
same,glycan array binding signal (z-score),Gal4S6S(b1-4)GlcNAc,-0.533
same,glycan array binding signal (z-score),Gal6S(b1-4)Glc6S,-0.28
same,glycan array binding signal (z-score),Gal6S(b1-4)GlcNAc6S,-0.175
same,glycan array binding signal (z-score),[8],2.98
same,glycan array binding signal (z-score),[9],-0.549
same,glycan array binding signal (z-score),[10],-0.102
same,glycan array binding signal (z-score),[11],-0.444
same,glycan array binding signal (z-score),[12],3.83
same,glycan array binding signal (z-score),GlcNAc(b1-3)Man,-0.278
same,glycan array binding signal (z-score),[13],-0.377
same,glycan array binding signal (z-score),[14],-0.361
same,glycan array binding signal (z-score),[15],-0.439
same,glycan array binding signal (z-score),[16],-0.571
same,glycan array binding signal (z-score),[17],-0.378
same,glycan array binding signal (z-score),[18],-0.185
same,glycan array binding signal (z-score),[19],0.342
same,glycan array binding signal (z-score),[20],-0.138
same,glycan array binding signal (z-score),[21],-0.132
same,glycan array binding signal (z-score),[22],-0.388
same,glycan array binding signal (z-score),[23],-0.35
same,glycan array binding signal (z-score),[24],5.8
same,glycan array binding signal (z-score),Neu5Ac(a2-3)GalNAc,-0.249
same,glycan array binding signal (z-score),[25],-0.297
same,glycan array binding signal (z-score),[26],-0.204
same,glycan array binding signal (z-score),[27],-0.211
same,glycan array binding signal (z-score),[28],-0.56
same,glycan array binding signal (z-score),[29],-0.382
same,glycan array binding signal (z-score),[30],7.1
same,glycan array binding signal (z-score),[31],-0.228
